IEC-6 tox: kills IEC-6 intestinal cells in KLF5 counter-screen; inhibition, % at 5 µM; 290,000 compounds, 0.78% hits; AID 1825; IEC-6 cytotoxicity, luminescence viability; in the data active means inhibition above about 22%;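 further: 0% = plate median of test compound wells and 100% = cytotoxic reference compound wells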
BaF3 tox: parental Ba/F3 viability inhibition as JAK2V617F counter-screen; CellTiter-Glo ATP luminescence; inhibition, % at 5.6 µM; 220,000 compounds, 1.1% hits;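 active means inhibition above a per-campaign cutoff, the mean inhibition of all tested compounds plus 3 SD, cut at about 27% in these data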;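 further: 0% = DMSO wells and 100% = JAK Inhibitor I control wells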
APP transl inh: APP translation inhibition; SH-SY5Y APP 5'UTR-luciferase reporter, luminescence; AID 1285; inhibition, % at 2 µM; 190,000 compounds, 0.82% hits;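 active means inhibition above a set limit, derived from the sample mean plus 3 SD, cut at about 45% in these data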
aSyn 5UTR inh: 5' untranslated region of α-synuclein, MLPCN primary screen. 300,000 compounds, 0.82% hits. alpha-synuclein 5'UTR reporter, inhibitor activity. inhibition, % (tested at 7.5 µM). AID 1813; in the data active means inhibition above about 60%;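 further: H4 neuroglioblastoma cells stably carrying SNCA 5'UTR luciferase fusion; 0% = DMSO wells and 100% = positive control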
KLF5 inh: kruppel-like factor 5 inhibition; DLD-1 KLF5 promoter-luciferase reporter, luminescence; inhibition, % at 5 µM; 290,000 compounds, 0.23% hits; AID 1700;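 active means inhibition above a per-plate limit of that plate's mean compound inhibition plus 3 SD, cut at about 60% in these data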;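 further: 0% = DMSO wells and 100% = LY294002 at 200 µM; higher means less KLF5 promoter-driven luciferase light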
Ba/F3 V617F tox: loss of viability in JAK2V617F-driven Ba/F3 cells | Ba/F3 EpoR-JAK2V617F viability, ATP luminescence | inhibition, % at 5.6 µM | 220,000 compounds, 1.1% hits | AID 1446;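 active means inhibition above the campaign mean plus 3 SD over all tested compounds, cut at about 24% in these data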;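 further: cytokine-independent growth of Ba/F3 cells driven by EpoR plus mutant JAK2; 0% = DMSO-treated cells and 100% = JAK inhibitor I control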
* hit, by the source's call; nt = no result given. Only some compounds are listed: those with a hit (about 2.2% of all), similar ones and a draw of the others.

SMILES | IEC-6 tox | BaF3 tox | APP transl inh | aSyn 5UTR inh | KLF5 inh | Ba/F3 V617F tox
CC(C)(C)NC(=O)NC(=O)CN1C(=O)NC(c2ccccc2)(c2ccccc2)C1=O | -4.0 | nt | nt | 8.9 | -29.7 | nt
COc1ccc(-c2noc(CCCC(=O)NC3CCCC3)n2)cc1 | 7.7 | nt | nt | 62.4* | -18.1 | nt
Cc1nc2ccccc2cc1OCc1ccccc1 | 1.4 | 7.8 | -5.3 | -45.8 | 11.0 | 0.3
COc1ccc(C2c3ccc4ccccc4c3Oc3ncn(CCCN(C)C)c(=N)c32)cc1 (configuration not stated) | 5.0 | nt | nt | 89.8* | -13.9 | nt
Cc1ccc(S(=O)(=O)NCc2ccncc2)c(C)c1C | 18.6 | 83.9* | 9.8 | -8.5 | 26.2 | 55.1*
COc1ccc2c(c1)[N+](C)(C)C(C)(C)C=C2C | -0.9 | 46.7* | 10.0 | -6.7 | 6.9 | 26.1*
C=CCn1c(O)c(N=NC(=S)Nc2cccc(C)c2)c2ccccc21 | 20.3 | 6.5 | 65.9* | 93.6* | -14.2 | 3.5
Cc1[nH]n(C2=NCCS2)c(=O)c1N=Nc1cccc(C(F)(F)F)c1 | -8.5 | 7.2 | 53.1* | 66.6* | -26.6 | -0.4
CC(C(=O)Nc1ccc(N2CCOCC2)cc1)N1C(=O)c2ccccc2C1=O (configuration not stated) | -0.1 | 5.9 | 16.5 | 26.8 | -36.5 | -1.7
CC(=O)c1ccc(OC(=O)Cc2cccc3ccccc23)cc1 | -3.0 | nt | nt | 13.5 | -34.1 | nt
COc1cc(C(=O)N/N=C(\c2ccccc2)c2ccccn2)cc(OC)c1OC | 10.1 | 6.5 | 82.0* | 81.3* | 29.2 | 5.5
CCC(C)NCC(=O)Nc1cc(S(=O)(=O)N(CC)c2ccccc2)ccc1Cl (configuration not stated) | -3.0 | 46.0* | 2.9 | -0.1 | -1.3 | 7.3
COc1ccc(C(=O)Nc2ccc(OCC(=O)N3CCOCC3)cc2)c(OC)c1OC | 4.0 | nt | nt | -13.7 | 9.8 | nt
O=C1/C(=C/c2ccncc2)CCC/C1=C\c1ccncc1 | 17.1 | -13.7 | 82.2* | -100.9 | 38.1 | 22.2
COc1cc(/C=N/NC(N)=S)cc(Br)c1OCc1ccccc1F | 9.0 | 53.1* | -19.6 | -74.0 | -19.9 | 65.1*
COCCn1c(C)cc(C(=O)CSc2nnc(C)s2)c1C | 2.3 | 3.2 | -22.0 | 99.6* | 4.2 | -3.4
COc1cccc(COC(=O)c2cc(=O)[nH]c3ccc(S(=O)(=O)N4CCOCC4)cc23)c1OC | nt | nt | nt | 3.0 | nt | nt
Cc1ccsc1/C=N\NC(=O)c1n[nH]c2c1CCC2 | 13.9 | 9.7 | -26.4 | 68.6* | -38.9 | 5.9
Brc1ccc(-c2c[n+]3c(n2-c2ccccc2)SCC3)cc1 | 1.7 | 59.4* | nt | -22.5 | -19.1 | 64.0*
CCOc1ccc(N(CC(=O)Nc2c(C)n(C)n(-c3ccccc3)c2=O)S(=O)(=O)c2ccc(F)cc2)cc1 | -3.4 | nt | nt | 23.0 | -16.6 | nt
CC1=Nc2cc(C(=O)NCCCN3CCOCC3)ccc2Sc2c(C)ccc(C)c21 | 18.5 | nt | nt | 41.1 | -7.5 | nt
COc1cccc(C(C(=O)NCC2CCCO2)N(C(=O)Cn2nnc3ccccc32)c2ccc(NC(C)=O)cc2)c1 (configuration not stated) | 6.7 | nt | nt | 8.8 | -12.3 | nt
CCOC(=O)C[N+](C)(C)CCOC1CC2CCC1(C)C2(C)C (configuration not stated) | 0.2 | 30.2* | -31.7 | -6.1 | 17.9 | 14.8
COC(=O)C(C)NS(=O)(=O)c1ccc(NC(C)=O)cc1 (configuration not stated) | 25.8* | 5.0 | -21.4 | 9.9 | 1.2 | 4.8
CCC1Oc2ccc(C)cc2N(CC(=O)NCc2ccco2)C1=O (configuration not stated) | -1.1 | 89.5* | 4.2 | -16.8 | -25.6 | 1.4
SMILES | IEC-6 tox | BaF3 tox | APP transl inh | aSyn 5UTR inh | KLF5 inh | Ba/F3 V617F tox
CCOc1cc(C(=O)N/N=C(\C)Cc2ccc(OC)cc2)cc(OCC)c1OCC | 0.2 | 2.5 | 86.5* | -1.8 | -2.6 | -2.5
Cc1ccc(-c2c[n+]3c(n2-c2ccccc2)SCC3)cc1 | 11.4 | 64.3* | nt | 1.1 | 0.4 | 79.1*
COC(=O)C(Cc1ccc(OC(=O)c2ccc(Cl)cc2)cc1)N1Cc2ccccc2C1=O (configuration not stated) | 4.0 | 96.4* | -47.8 | -124.1 | -44.8 | 1.7
Cc1cc(C(=O)COc2cccnc2[N+](=O)[O-])c(C)n1Cc1ccco1 | -8.8 | 8.4 | 5.0 | 14.2 | -26.9 | 1.9
Cn1c(=O)oc2cc(S(=O)(=O)N3CCCc4ccccc43)ccc21 | 0.4 | 44.7* | 37.5 | 0.0 | 20.4 | 54.9*
O=C(NCc1ccco1)C1(S(=O)(=O)c2ccccc2)CC=CC1 | 6.1 | nt | nt | 9.2 | -19.8 | nt
CCOc1ccc(-c2nc(CSCC(=O)NC3CC3)c(C)o2)cc1 | 6.1 | nt | nt | 30.5 | 28.3 | nt
COc1ccc(C(=O)CCc2ccccc2)cc1 | -7.0 | nt | nt | -110.7 | -122.1 | nt
O=C(Nc1cccc(Cl)c1)c1cc(S(=O)(=O)N2CCOCC2)cs1 | 4.4 | nt | nt | 4.6 | -10.4 | nt
COc1ccc(OC)c(C2C(C(=O)c3ccco3)=C(O)C(=O)N2CC2CCCO2)c1 (configuration not stated) | 5.6 | nt | nt | 15.7 | -2.5 | nt
Nc1c(C(=O)NCc2ccccc2)sc2nc(N3CCOCC3)c3c(c12)CCCC3 | -1.8 | -1.9 | 6.2 | 64.6* | -28.5 | -2.8
CC(=O)c1ccccc1OCCCN1CCCCC1 | -2.7 | 0.8 | 22.5 | -5.4 | -10.4 | 3.0
CN(Cc1cn(C)nc1-c1ccc(Oc2ccccc2)cc1)C1CCOC1 (configuration not stated) | -1.6 | 3.8 | nt | 17.7 | -13.3 | -0.5
Cn1c2ccccc2c(=O)c2c(=O)n(Cc3ccco3)c(-c3ccc(C(C)(C)C)cc3)nc21 | -5.3 | -1.8 | nt | 2.1 | -5.6 | -0.7
COc1ccc(-c2noc(CCC(=O)NC3CCCCCC3)n2)cc1 | 4.1 | nt | nt | -15.1 | -14.9 | nt
COc1cccc(C2NC(=O)CCC2[N+](=O)[O-])c1OC (configuration not stated) | 0.6 | nt | nt | 24.6 | -13.0 | nt
CC(Oc1ccccc1C(N)=O)C(=O)Nc1ccc(S(=O)(=O)N2CCCC2)cc1 (configuration not stated) | nt | nt | nt | -1.7 | nt | nt
CN1CCN(c2ccc([N+](=O)[O-])cc2C(=O)c2ccccc2)CC1 | 1.3 | 4.8 | 11.8 | 2.3 | -4.8 | 3.0
CCCCCCCCCCCCCCCC[n+]1cccc2ccccc21 | 28.3* | 81.9* | 23.0 | nt | -4.5 | 100.8*
Cc1ccccc1/C=C/c1cc[n+](C)cc1 | 4.1 | 58.5* | 9.5 | -36.8 | -5.1 | 50.1*
COc1ccc(C(=O)CSc2nnc(-c3ccco3)c(-c3ccco3)n2)cc1 | -23.6 | 2.8 | 66.6* | -35.8 | -8.3 | 2.8
N#Cc1c(NC(=O)CSc2nc(N)cc(=O)[nH]2)sc2c1CCCCCC2 | 3.6 | 5.3 | 0.8 | 14.5 | -14.9 | -0.3

Assay outcomes: PubChem BioAssay, several laboratories
